Potency and outcome data for eight compounds are collected here from PubChem BioAssay (Tox21).

In assay [1] the target is Androgen receptor (Homo sapiens) (UniProt P10275). Put plainly: qHTS assay to identify small molecule antagonists of the androgen receptor (AR) signaling pathway using the MDA cell line in the presence of 0.5 nM R1881 (AID 1259243). Note: potency is the fitted concentration of half-maximal effect; nearly all actives have a fitted effect of over 50% in size. The method, boiled down: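 We exposed MDA-kb2 cells to compounds under 0.5 nM R1881 stimulation for 16 hr at 37C and quantified MMTV-driven luciferase by luminescence.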
Androgen receptor (Homo sapiens), sequence (P10275 whole entry, looked up): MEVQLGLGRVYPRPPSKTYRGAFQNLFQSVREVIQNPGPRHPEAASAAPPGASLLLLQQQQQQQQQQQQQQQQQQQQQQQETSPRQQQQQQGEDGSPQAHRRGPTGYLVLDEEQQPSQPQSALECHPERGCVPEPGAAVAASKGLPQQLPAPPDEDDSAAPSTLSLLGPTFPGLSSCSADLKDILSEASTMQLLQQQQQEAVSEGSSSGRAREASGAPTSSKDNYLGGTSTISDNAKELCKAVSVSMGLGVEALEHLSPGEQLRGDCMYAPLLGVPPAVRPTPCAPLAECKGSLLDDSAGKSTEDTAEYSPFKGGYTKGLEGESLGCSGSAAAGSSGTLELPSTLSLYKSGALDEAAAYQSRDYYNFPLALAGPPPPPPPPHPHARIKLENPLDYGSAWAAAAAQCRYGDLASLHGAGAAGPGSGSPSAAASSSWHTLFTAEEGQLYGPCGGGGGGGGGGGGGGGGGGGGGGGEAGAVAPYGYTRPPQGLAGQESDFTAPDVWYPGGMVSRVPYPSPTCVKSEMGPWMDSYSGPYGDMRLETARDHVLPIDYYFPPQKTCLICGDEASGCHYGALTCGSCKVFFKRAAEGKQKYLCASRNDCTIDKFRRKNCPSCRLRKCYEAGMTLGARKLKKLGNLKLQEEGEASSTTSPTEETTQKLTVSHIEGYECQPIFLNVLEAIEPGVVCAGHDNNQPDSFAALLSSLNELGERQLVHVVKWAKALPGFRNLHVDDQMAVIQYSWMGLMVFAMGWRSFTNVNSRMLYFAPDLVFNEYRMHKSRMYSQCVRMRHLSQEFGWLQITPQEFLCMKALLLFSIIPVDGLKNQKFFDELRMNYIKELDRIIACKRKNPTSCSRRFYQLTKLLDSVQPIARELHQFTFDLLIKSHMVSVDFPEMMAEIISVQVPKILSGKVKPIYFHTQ
Background: Quantitative high-throughput screening tests each substance at several concentrations.

For assay [2], the target named is Estrogen receptor (Homo sapiens) (UniProt P03372). Nature of the assay: qHTS assay to identify small molecule antagonists of the estrogen receptor alpha (ER-alpha) signaling pathway using the BG1 cell line in the presence of 0.1 nM 17-beta-estradiol (AID 1259244). Note: nearly all actives have a fitted effect of over 50% in size. Note: potency is the fitted concentration of half-maximal effect. The method, boiled down: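 VM7Luc4E2; 4xERE-luciferase; 0.1 nM E2 final; 22 h co-incubation, 37C; ONE-Glo luminescence after 30 min at room temperature.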
Estrogen receptor (Homo sapiens), sequence (P03372 whole entry, looked up): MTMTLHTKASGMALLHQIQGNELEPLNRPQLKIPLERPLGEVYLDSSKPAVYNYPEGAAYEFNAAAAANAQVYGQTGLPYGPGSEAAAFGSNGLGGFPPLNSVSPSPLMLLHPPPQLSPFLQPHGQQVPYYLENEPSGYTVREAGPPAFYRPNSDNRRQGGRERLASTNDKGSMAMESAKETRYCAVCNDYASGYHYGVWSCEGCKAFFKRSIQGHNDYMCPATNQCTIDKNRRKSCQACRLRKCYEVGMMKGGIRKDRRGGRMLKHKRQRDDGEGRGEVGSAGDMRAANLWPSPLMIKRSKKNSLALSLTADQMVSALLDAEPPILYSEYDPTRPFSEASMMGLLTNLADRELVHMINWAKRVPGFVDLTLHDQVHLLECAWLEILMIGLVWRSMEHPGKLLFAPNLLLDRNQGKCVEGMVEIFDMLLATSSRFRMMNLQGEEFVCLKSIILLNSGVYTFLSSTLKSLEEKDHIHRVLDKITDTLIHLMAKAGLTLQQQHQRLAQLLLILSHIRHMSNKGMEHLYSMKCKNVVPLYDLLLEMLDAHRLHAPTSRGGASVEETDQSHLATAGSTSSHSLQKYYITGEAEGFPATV

Assay [3] in a line: qHTS assay to identify small molecule HDAC inhibitors (AID 1259364).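 Note: wild-type HCT-116 cells with endogenous class I/II HDAC activity; top concentration of the series differs between compounds; nearly all actives have a fitted effect of over 45% in size.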 In short, it runs like this: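 Relative class I and II HDAC activity is taken from the luminogenic signal in HCT-116 cells, with compound exposure 2 hr and reagent development 30 min at room temperature.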
Assay [4] can be described thus: qHTS assay to identify small molecule antagonists of the sonic hedgehog signaling (Shh) pathway - cell viability counter screen (AID 1259367). Note: nearly all actives have a fitted effect of over 55% in size. Note: potency is the fitted concentration of half-maximal effect. The method, boiled down: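 Using CellTiter-Fluor, viability of Gli1-Luc reporter 3T3 cells is read by fluorescence in the wells used for the Shh luciferase assay. Treatment lasts 23 hr with conditioned medium, then reagent 1 hr at 37C.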

The nature of assay [5]: qHTS assay to identify small molecule agonists of the sonic hedgehog signaling (Shh) pathway (AID 1259368; calls by dose curve; note: series mostly up to about 92 µM; nearly all actives have a fitted effect of over 15% in size). The method, boiled down:
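Mouse fibroblast (NIH/3T3) reporter cells with stably integrated Gli1-Luc were treated 24 hr with compound; firefly luciferase luminescence served as the read-out.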

The target in assay [6] is Estrogen receptor beta (Homo sapiens) (UniProt Q92731). Put plainly: qHTS assay to identify small molecule agonists of the estrogen receptor beta (ER-beta) signaling pathway (AID 1259377; active = well fitted activation curve with a large enough effect in the signal ratio in the repeat runs, not every such curve was filed as active; the % refers to the signal ratio). The method, boiled down:
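ER-beta-UAS-bla HEK293T (GripTite) cells carrying a UAS-driven beta-lactamase reporter, in medium with 2% charcoal-stripped FBS, were exposed to compounds for 16 hr at 37C; LiveBLAzer B/G FRET substrate was then added and fluorescence read after 2 hours at room temperature.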

Assay [7] can be described thus: qHTS assay to identify small molecule agonists of the androgen receptor (AR) signaling pathway in the presence of an antagonist - cell viability counter screen (AID 1259379). Note: nearly all actives have a fitted effect of over 25% in size. Note: potency is the fitted concentration of half-maximal effect. In short, it runs like this: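 A CellTiter-Fluor read-out measured viability of MDA-kb2 reporter cells (MMTV promoter with AR and GR response elements). Treatment: nilutamide 3.0uM final with compounds at 15 concentrations, 16 hr, 37C, 0% CO2.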

Assay [8] can be described thus: qHTS assay to identify small molecule agonists of the estrogen receptor beta (ER-beta) signaling pathway - cell viability counter screen (AID 1259380). Note: potency is the fitted concentration of half-maximal effect; nearly all actives have a fitted effect of over 30% in size. The method, boiled down:
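Cells used were ER-beta-UAS-bla HEK293T in medium with 2% charcoal-stripped FBS. They were treated for 16 hr at 37C. Viability came from CellTiter-Glo luminescence.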

For assay [9], the target named is Androgen receptor (Homo sapiens) (UniProt P10275). Nature of the assay: qHTS assay to identify small molecule agonists of the androgen receptor (AR) signaling pathway in the presence of an antagonist (AID 1259381; calls by dose curve; note: nearly all actives have a fitted effect of over 15% in size). The method, boiled down: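 Using human MDA-kb2 cells with an MMTV promoter–luciferase construct (AR and GR response elements), agonist activity is scored under 3.0uM nilutamide (final) co-treatment; 16hr incubation, 37C, luminescence readout via ONE-Glo.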

The nature of assay [10]: qHTS assay to identify small molecule antagonists of the estrogen receptor beta (ER-beta) signaling pathway - cell viability counter screen (AID 1259382). Note: nearly all actives have a fitted effect of over 55% in size. Note: potency is the fitted concentration of half-maximal effect. The method, boiled down: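 Agonist-stimulated (1nM E2) ER-beta-UAS-bla HEK293T cells are incubated with library compounds for 16 hr at 37C. Cell viability is then assessed in the reporter-assay wells by adding CellTiter-Glo and reading luminescence after 30 min.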

In assay [11] the target is Estrogen receptor (Homo sapiens) (UniProt P03372). Nature of the assay: qHTS assay to identify small molecule agonists of the estrogen receptor alpha (ER-alpha) signaling pathway in the presence of an antagonist (AID 1259383; calls by dose curve; note: top concentration of the series differs between compounds; nearly all actives have a fitted effect of over 15% in size). The method, boiled down: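 Using VM7Luc4E2 cells seeded 24hr before treatment, antagonist ICI-182,780 (10.0nM final) was added, followed by compounds at 15 concentrations. Plates incubated 22hr; ONE-Glo luminescence quantified reporter activity.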

A short description of assay [12]: qHTS assay to identify small molecule HDAC inhibitors - cell viability counter screen (AID 1259365). Note: series mostly up to about 92 µM; nearly all actives have a fitted effect of over 50% in size. In short, it runs like this:
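Wild-type HCT-116 cells were seeded at 1,500 per well, incubated overnight at 37 C, then exposed to compounds in DMSO for 2hr. Viability was read by CellTiter-Glo luminescence after 30min at room temperature.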

A short description of assay [13]: qHTS assay to identify small molecule agonists of the sonic hedgehog signaling (Shh) pathway - cell viability counter screen (AID 1259366). Note: nearly all actives have a fitted effect of over 50% in size. Note: potency is the fitted concentration of half-maximal effect. In short, it runs like this:
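NIH/3T3-derived 3T3 Gli1-Luc cells (stable Gli1-responsive firefly luciferase reporter) were seeded, rested 4 hr at 37 C/5% CO2, then exposed to compounds in DMSO for 24 hr; viability was read by CellTiter-Fluor fluorescence in the same wells.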

The nature of assay [14]: qHTS assay to identify small molecule antagonists of the sonic hedgehog signaling (Shh) pathway (AID 1259369; calls by dose curve; note: nearly all actives have a fitted effect of over 45% in size; note: potency is the fitted concentration of half-maximal effect). The method, boiled down: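 Conditioned medium drives Shh signalling in 3T3Gli1-Luc cells; compounds in DMSO co-applied, 24hr at 37 C, then luciferase luminescence.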
Assay [15] addresses Estrogen receptor beta (Homo sapiens) (UniProt Q92731). Put plainly: qHTS assay to identify small molecule antagonists of the estrogen receptor beta (ER-beta) signaling pathway (AID 1259378; active = well fitted inhibition curve with a large enough effect in the signal ratio in the repeat runs, not every such curve was filed as active; the % refers to the signal ratio; note: potency is the fitted concentration of half-maximal effect). In short, it runs like this:
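Antagonist mode: compounds added to beta-lactamase reporter HEK293T ER-beta-UAS cells stimulated with E2 (1nM final), 16 hr at 37C. LiveBLAzer B/G FRET substrate, 2 hours room temperature, fluorescence read-out.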

The nature of assay [16]: qHTS assay to identify small molecule agonists or antagonists of the thyroid stimulating hormone receptor (TSHR) signaling pathway - wild type cell line counter screen (AID 1259384; calls by dose curve). The method, boiled down: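 Counter screen in untransfected Hek293: compounds (15-point titration, triplicate) plus phosphodiesterase inhibitor Ro20-1724 added after 18 h plating; 30 min RT. Intracellular cAMP via competitive d2/cryptate immunoassay, 1 h incubation.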

Assay [17] concerns the target Thyrotropin receptor (Homo sapiens) (UniProt P16473). Put plainly: qHTS assay to identify small molecule antagonists of the thyroid stimulating hormone receptor (TSHR) signaling pathway (AID 1259385; calls by dose curve; note: nearly all actives have a fitted effect of over 20% in size; note: potency is the fitted concentration of half-maximal effect). The method, boiled down: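 Antagonist mode: compound-treated TSHR-expressing HEK293 cells were stimulated with 1.5 ng/mL TSH (final) in presence of Ro20-1724 for 30 min at RT. HTRF cAMP detection after 1 h; each compound tested at 15 concentrations, triplicate.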

The nature of assay [18]: qHTS assay to identify small molecule antagonists of the androgen receptor (AR) signaling pathway using the MDA cell line in the presence of 0.5 nM R1881 - cell viability counter screen (AID 1259242). Note: nearly all actives have a fitted effect of over 45% in size. Note: potency is the fitted concentration of half-maximal effect. In short, it runs like this: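 R1881 at 0.5 nM final stimulated MDA-kb2 cells during 16 hr compound treatment at 37C. Cytotoxicity read: CellTiter-Fluor fluorescence after 30 min.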

Assay [19] in a line: qHTS assay to identify small molecule phospholipidosis (PLD) inducers (AID 1259344; active = well fitted curve in the direction sought with a large enough effect; an effect the other way counts as inactive or inconclusive). The method, boiled down:
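Fluorescent phospholipid staining (LipidTOX Red) measured by automated microscopy in fixed HepG2 cells after 24 h treatment; nuclei counterstained with Hoechst 33342; amiodarone as reference inducer.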

A number with no mark means an inactive call. Results filed as inconclusive are left out. Calls of active or inactive are those of the source. Unless noted, calls come from the whole dose curve; as a rule, active = well fitted curve in the direction sought with a large enough effect in the repeat runs; inconclusive = weak or mixed curves; inactive = no such curve, though single readings can be large; an effect the other way counts as inactive or inconclusive.

Thyrotropin receptor (Homo sapiens), sequence (P16473 whole entry, looked up): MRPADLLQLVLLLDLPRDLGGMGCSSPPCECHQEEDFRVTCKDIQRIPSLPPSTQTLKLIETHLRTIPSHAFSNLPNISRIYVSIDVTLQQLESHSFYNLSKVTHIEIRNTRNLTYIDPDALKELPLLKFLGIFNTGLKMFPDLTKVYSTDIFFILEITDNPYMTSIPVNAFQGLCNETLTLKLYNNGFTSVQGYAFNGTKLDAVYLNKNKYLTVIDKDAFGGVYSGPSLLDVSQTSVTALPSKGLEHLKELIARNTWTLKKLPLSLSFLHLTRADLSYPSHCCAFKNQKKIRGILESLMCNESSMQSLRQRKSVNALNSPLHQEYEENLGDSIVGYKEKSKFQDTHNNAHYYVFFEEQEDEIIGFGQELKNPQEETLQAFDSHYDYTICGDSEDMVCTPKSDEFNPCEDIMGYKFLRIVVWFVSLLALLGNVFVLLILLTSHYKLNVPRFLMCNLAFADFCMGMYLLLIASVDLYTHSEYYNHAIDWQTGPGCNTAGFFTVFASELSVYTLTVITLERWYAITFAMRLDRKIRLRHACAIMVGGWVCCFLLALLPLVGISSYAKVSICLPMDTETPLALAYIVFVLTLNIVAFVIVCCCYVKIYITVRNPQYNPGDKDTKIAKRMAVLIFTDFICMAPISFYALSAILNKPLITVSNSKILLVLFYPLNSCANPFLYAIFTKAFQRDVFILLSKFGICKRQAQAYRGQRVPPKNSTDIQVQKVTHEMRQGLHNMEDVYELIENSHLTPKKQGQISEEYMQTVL
Estrogen receptor beta (Homo sapiens), sequence (Q92731 whole entry, looked up): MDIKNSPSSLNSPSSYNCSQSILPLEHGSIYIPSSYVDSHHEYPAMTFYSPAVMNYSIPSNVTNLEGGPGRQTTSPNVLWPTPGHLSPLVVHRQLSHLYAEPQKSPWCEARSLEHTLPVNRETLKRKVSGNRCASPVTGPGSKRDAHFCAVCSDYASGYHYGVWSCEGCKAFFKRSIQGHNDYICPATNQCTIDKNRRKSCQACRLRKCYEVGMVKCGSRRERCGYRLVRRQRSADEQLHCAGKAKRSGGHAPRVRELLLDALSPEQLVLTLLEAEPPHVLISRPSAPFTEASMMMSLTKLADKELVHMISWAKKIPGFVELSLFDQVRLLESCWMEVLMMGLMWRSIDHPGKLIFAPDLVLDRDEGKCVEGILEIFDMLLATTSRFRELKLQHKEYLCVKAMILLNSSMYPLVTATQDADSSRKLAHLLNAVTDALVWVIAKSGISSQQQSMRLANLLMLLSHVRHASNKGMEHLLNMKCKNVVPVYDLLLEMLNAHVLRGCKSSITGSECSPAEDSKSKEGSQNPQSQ

In the case of `O=C1c2c(O)ccc(Nc3ccc(CCO)cc3)c2C(=O)c2c([N+](=O)[O-])ccc(O)c21`, the Potency is 54.5 µM (active) in assay [1], 48.6 µM (active) in [4], 43.3 µM (active) in assay [7] and 17.2 µM (active) in [8]. The Potency result in [2], in assay [3], in assay [5], in assay [6], in [9] and in [10] was “inactive” each time. Besides, the Potency entry in assay [11] is “inactive”.
For `N#CSc1ccc(N)c([N+](=O)[O-])c1`, the Potency was 30.8 µM (active) in [1]; 69 µM (active) in [13]; 30.8 µM (active) in [4]; 12.3 µM (active) in assay [14]; 19.4 µM (active) in [15]; 54.8 µM (active) in assay [7]. The Potency in assay [17] is 61.5 µM (active). Moreover, the Potency entry in [3], in [12], in assay [5], in [9] and in [11] was “inactive” each time. Besides, the result in assay [16] was inactive.
On to `Nc1nc2ccccc2n1Cc1ccc(F)cc1`, for which the Potency in assay [1] was 7.5 µM (active); in assay [2], 10.6 µM (active); in assay [7], 26.6 µM (active). Also, the Potency entry in assay [3], in assay [12], in assay [13], in [4], in assay [5] and in assay [9] was “inactive” in each case. Also, the Potency result in [10], in assay [11] and in assay [17] was “inactive” each time. Moreover, the outcome in [16] was inactive.
`NNc1nc(-c2ccc(N)cc2)cs1`: the Potency entry in [2], in [3], in [13], in [5], in [6] and in [15] was “inactive” each time. For the same compound, the Potency entry in assay [11] is “inactive”. Further, in assay [8], the Potency is 15.4 µM (active). Further, the compound was classed as inactive in [16].
With `CCOc1ccc2nc3cc(N)ccc3c(N)c2c1`, the Potency result in [18], in assay [19], in [3], in assay [12], in assay [5] and in assay [7] was “inactive” in each case. Further, the Potency entry in [11] is “inactive”.
Take `CC(=O)N1CCN(c2ccc(OC[C@H]3CO[C@](Cn4ccnc4)(c4ccc(Cl)cc4Cl)O3)cc2)CC1`: the Potency was 61.1 µM (active) in assay [18]; 27.3 µM (active) in assay [2]; 54.5 µM (active) in [13]; 27.3 µM (active) in assay [4]; 3.06 µM (active) in [14]; 21.7 µM (active) in assay [15]. The Potency was 54.5 µM (active) in assay [7], 48.6 µM (active) in [8] and 30.6 µM (active) in [10]. Besides, the Potency entry in assay [3], in assay [5] and in [11] was “inactive” each time. In addition, in assay [16], the result was inactive.
Consider `Cc1cc(=O)oc2cc(N(C)C)ccc12`, for which the Potency entry in assay [3], in assay [5], in [14] and in assay [17] was “inactive” each time. Also, in [16], the result was inactive.
On to `CCN(CCC#N)c1ccc(N=Nc2c(Cl)cc([N+](=O)[O-])cc2Cl)cc1`, for which the Potency result in assay [3], in [12], in assay [13], in [5], in assay [14] and in assay [11] was “inactive” each time. In addition, the Potency result in assay [17] was “inactive”. Further, the Potency in assay [7] is 17.2 µM (active). For the same compound, the outcome in assay [16] was inactive.
